Reference: PubChem BioAssay (NCI)
The panel holds about 79,000 compounds, 15% with a hit somewhere; the sample as a whole holds those more often. Activity calls are given as the source filed them. No stated cut-off is given here; in the data, active means growth inhibition above about 70%; inactive means the rest.

Key:
[1] = NCI Yeast Anticancer Drug Screen. Data for the rad52 strain (AID 147);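 further: 0% = growth of vehicle-treated control cultures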; details: S. cerevisiae rad52 mutant growth inhibition, hits give high values
How it was run: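 Here a repair-compromised yeast strain receives each compound; its growth is then quantified and normalised to vehicle-only controls.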

[2] = NCI Yeast Anticancer Drug Screen. Data for the wt1 strain (AID 149);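 further: 0% = growth of vehicle-treated wt1 cultures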; details: S. cerevisiae wt1 strain (SPY 50644) growth inhibition, hits give high values
How it was run: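 Growth inhibition read against vehicle controls after compound exposure of the wt1 yeast strain.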

[3] = NCI Yeast Anticancer Drug Screen. Data for the rad50EPP+ strain (AID 151);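 further: 0% = growth of vehicle-treated control cultures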; details: S. cerevisiae rad50 mutant strain, hits give high values
How it was run: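 Read-out is yeast growth inhibition relative to vehicle; cells used were the rad50EPP+ strain.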

[4] = NCI Yeast Anticancer Drug Screen. Data for the mgt1 strain (AID 153); details: S. cerevisiae mgt1 mutant growth inhibition, hits give high values
How it was run: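 Measured: inhibition of mgt1 yeast growth by compound, normalized to vehicle-treated cultures.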

[5] = NCI Yeast Anticancer Drug Screen. Data for the rad50 strain (AID 155);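 further: 0% = growth of vehicle-only cultures of the same strain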; details: S. cerevisiae rad50 strain growth inhibition, hits give high values
How it was run: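 Readout: growth inhibition relative to vehicle-treated cultures. Compound exposure was carried out in a genetically defined yeast strain deficient in DNA damage repair.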

[6] = NCI Yeast Anticancer Drug Screen. Data for the mec2-1 strain (AID 157); details: S. cerevisiae mec2-1 strain, hits give high values
How it was run: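 Using mec2-1 yeast: add compound, measure growth, express inhibition versus vehicle-treated cultures.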

[7] = NCI Yeast Anticancer Drug Screen. Data for the rad14 strain (AID 159);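 further: 0% = growth of vehicle-treated control cultures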; details: S. cerevisiae rad14 strain growth inhibition, hits give high values
How it was run: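 Growth inhibition vs vehicle controls; genetically altered yeast strain (DNA damage repair defect) treated with test compounds.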

[8] = NCI Yeast Anticancer Drug Screen. Data for the sgs1 mgt1 strain (AID 161);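 further: 0% = growth of cultures given vehicle only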; details: S. cerevisiae sgs1 mgt1 strain, hits give high values
How it was run: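 Growth of a repair-deficient yeast mutant was monitored after compound treatment and expressed as inhibition relative to vehicle-treated cultures.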

[9] = NCI Yeast Anticancer Drug Screen. Data for the CLN2oe strain (AID 163);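 further: 0% = growth of vehicle-only control cultures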; details: S. cerevisiae CLN2oe strain, hits give high values
How it was run: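 Whole-cell yeast growth assay. A strain engineered for altered cell-cycle control received compound, and inhibition relative to vehicle-treated cultures was recorded.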

[10] = NCI Yeast Anticancer Drug Screen. Data for the cln2 rad14 strain (AID 165);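 further: 0% = growth equal to vehicle treated cultures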; details: S. cerevisiae cln2 rad14 strain, hits give high values
How it was run: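 Yeast strain cln2 rad14, bearing defects in cell cycle control and DNA repair, serves as the test system; values reflect growth inhibition compared with vehicle.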

[11] = NCI Yeast Anticancer Drug Screen. Data for the bub3 strain (AID 167); details: S. cerevisiae bub3 mutant strain, hits give high values
How it was run: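 Readout: yeast growth inhibition, expressed relative to vehicle-only wells. The test organism is a mutant strain from a panel with lesions in DNA repair or checkpoint genes.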

[12] = NCI Yeast Anticancer Drug Screen. Data for the wt2 strain (AID 169);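 further: 0% = growth of vehicle-treated yeast cultures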; details: S. cerevisiae wt2 strain growth inhibition, hits give high values
How it was run: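 Treated yeast vs. vehicle-treated yeast: growth inhibition determined.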

[13] = NCI Yeast Anticancer Drug Screen. Data for the mlh1 strain (AID 171);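 further: 0% = growth of vehicle-treated control cultures of the same strain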; details: S. cerevisiae mlh1 strain growth inhibition, hits give high values
How it was run: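 A yeast strain with a defined genetic lesion serves as the test organism. Cultures receive compound or vehicle, and growth is measured.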

[14] = NCI Yeast Anticancer Drug Screen. Data for the sgs1 strain (AID 173);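 further: 0% = growth of vehicle-only control cultures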; details: S. cerevisiae sgs1 mutant, hits give high values
How it was run: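 A genetically defined yeast mutant is incubated with the test compound, and its growth is compared to that of the same strain given vehicle.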

[15] = NCI Yeast Anticancer Drug Screen. Data for the rad18 strain (AID 177); details: S. cerevisiae rad18 mutant growth inhibition, hits give high values
How it was run: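 Measured value is growth inhibition of a yeast strain bearing a DNA repair alteration, referenced to vehicle-treated cells.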

[16] = at 5.0 µM (retest, dose inferred, filed as 0.5)
[17] = at 50.0 µM (retest, dose inferred, filed as 5.0)

Measured: growth inhibition

NC(=O)C(=O)NNc1ccccc1
active: [1]; at 33.0 µM 85% | [1]; at 100.0 µM 98% | [2]; at 100.0 µM 94% | [3]; at 33.0 µM 85% | [3]; at 100.0 µM 96% | [4]; at 33.0 µM 76% | [4]; at 100.0 µM 97% | [5]; at 33.0 µM 75% | [5]; at 50.0 µM 95.5% | [5]; at 100.0 µM 97% | [6]; at 33.0 µM 81% | [6]; at 50.0 µM 83.8% | [6]; at 100.0 µM 97% | [7]; at 100.0 µM 98% | [8]; [17] 78% | [8]; at 50.0 µM 90.5% | [9]; at 100.0 µM 96% | [10]; at 50.0 µM 80.8% | [11]; at 33.0 µM 95% | [11]; at 50.0 µM 92.2% | [11]; at 100.0 µM 97% | [12]; at 100.0 µM 97% | [13]; at 33.0 µM 75% | [13]; at 100.0 µM 98% | [14]; at 33.0 µM 92% | [14]; at 100.0 µM 98% | [15]; at 33.0 µM 92% | [15]; at 100.0 µM 97%
inactive: [1]; at 1.2 µM 4% | [1]; at 3.7 µM 12% | [1]; at 11.0 µM 39% | [2]; at 1.2 µM 3% | [2]; at 3.7 µM 13% | [2]; at 11.0 µM 45% | [2]; at 33.0 µM 57% | [3]; at 1.2 µM 9% | [3]; at 3.7 µM 29% | [3]; at 11.0 µM 60% | [4]; at 1.2 µM 5% | [4]; at 3.7 µM 10% | [4]; at 11.0 µM 28% | [5]; at 1.2 µM 1% | [5]; at 3.7 µM 6% | [5]; [16] 9% | [5]; at 11.0 µM 31% | [5]; [17] 49% | [6]; at 1.2 µM 0% | [6]; at 3.7 µM 6% | [6]; [16] -1% | [6]; at 11.0 µM 48% | [6]; [17] 4% | [7]; at 1.2 µM 1% | [7]; at 3.7 µM 0% | [7]; at 11.0 µM 13% | [7]; at 33.0 µM 66% | [8]; [16] 8% | [9]; at 1.2 µM -3% | [9]; at 3.7 µM 4% | [9]; at 11.0 µM 41% | [9]; at 33.0 µM 67% | [10]; [16] 9% | [10]; [17] 32% | [11]; at 1.2 µM -3% | [11]; at 3.7 µM 6% | [11]; [16] 27% | [11]; at 11.0 µM 64% | [11]; [17] 66% | [12]; at 1.2 µM 3% | [12]; at 3.7 µM 13% | [12]; at 11.0 µM 34% | [12]; at 33.0 µM 60% | [13]; at 1.2 µM 3% | [13]; at 3.7 µM 5% | [13]; at 11.0 µM 31% | [14]; at 1.2 µM 3% | [14]; at 3.7 µM 14% | [14]; at 11.0 µM 59% | [15]; at 1.2 µM 6% | [15]; at 3.7 µM 17% | [15]; at 11.0 µM 65%

COc1ccc(C/C=N/Nc2ccc([N+](=O)[O-])cc2)cc1OC
active: [5]; [17] 97% | [5]; at 50.0 µM 98.1% | [6]; [17] 98% | [6]; at 50.0 µM 97.3% | [8]; [17] 97% | [8]; at 50.0 µM 97.5% | [10]; [17] 89% | [11]; [17] 97% | [11]; at 50.0 µM 98.2% | [14]; at 100.0 µM 73%
inactive: [1]; at 1.2 µM 8% | [1]; at 3.7 µM 12% | [1]; at 11.0 µM 18% | [1]; at 33.0 µM 39% | [1]; at 100.0 µM 42% | [2]; at 1.2 µM 4% | [2]; at 3.7 µM 2% | [2]; at 11.0 µM 5% | [2]; at 33.0 µM -1% | [2]; at 100.0 µM 2% | [3]; at 1.2 µM 15% | [3]; at 3.7 µM 29% | [3]; at 11.0 µM 33% | [3]; at 33.0 µM 35% | [3]; at 100.0 µM 51% | [4]; at 1.2 µM 2% | [4]; at 3.7 µM 12% | [4]; at 11.0 µM 9% | [4]; at 33.0 µM 4% | [4]; at 100.0 µM 23% | [5]; at 1.2 µM 27% | [5]; at 3.7 µM 36% | [5]; [16] 9% | [5]; at 11.0 µM 28% | [5]; at 33.0 µM 56% | [5]; at 100.0 µM 66% | [6]; at 1.2 µM 1% | [6]; at 3.7 µM 3% | [6]; [16] 16% | [6]; at 11.0 µM 4% | [6]; at 33.0 µM 1% | [6]; at 100.0 µM 6% | [7]; at 1.2 µM 3% | [7]; at 3.7 µM 12% | [7]; at 11.0 µM 23% | [7]; at 33.0 µM 25% | [7]; at 100.0 µM 30% | [8]; [16] 9% | [9]; at 1.2 µM 8% | [9]; at 3.7 µM 6% | [9]; at 11.0 µM 12% | [9]; at 33.0 µM 1% | [9]; at 100.0 µM 20% | [10]; [16] -3% | [10]; at 50.0 µM 54.4% | [11]; at 1.2 µM 3% | [11]; at 3.7 µM 2% | [11]; [16] 12% | [11]; at 11.0 µM 8% | [11]; at 33.0 µM 13% | [11]; at 100.0 µM 23% | [12]; at 1.2 µM -2% | [12]; at 3.7 µM -1% | [12]; at 11.0 µM 5% | [12]; at 33.0 µM 5% | [12]; at 100.0 µM -3% | [13]; at 1.2 µM -1% | [13]; at 3.7 µM 6% | [13]; at 11.0 µM 9% | [13]; at 33.0 µM 11% | [13]; at 100.0 µM 31% | [14]; at 1.2 µM -17% | [14]; at 3.7 µM -24% | [14]; at 11.0 µM -8% | [14]; at 33.0 µM 48% | [15]; at 1.2 µM 15% | [15]; at 3.7 µM 43% | [15]; at 11.0 µM 26% | [15]; at 33.0 µM 20% | [15]; at 100.0 µM 56%

Cc1cc2c(cc1C)[n+]([O-])c(-c1nc3ccccc3s1)c(N)[n+]2[O-]
active: [1]; at 100.0 µM 88% | [3]; at 33.0 µM 82% | [3]; at 100.0 µM 97% | [4]; at 100.0 µM 94% | [5]; at 50.0 µM 87.8% | [5]; at 100.0 µM 93%
inactive: [1]; at 1.2 µM 2% | [1]; at 3.7 µM 10% | [1]; at 11.0 µM 20% | [1]; at 33.0 µM 35% | [2]; at 1.2 µM 10% | [2]; at 3.7 µM 13% | [2]; at 11.0 µM 17% | [2]; at 33.0 µM 20% | [2]; at 100.0 µM 25% | [3]; at 1.2 µM 1% | [3]; at 3.7 µM 15% | [3]; at 11.0 µM 44% | [4]; at 1.2 µM 11% | [4]; at 3.7 µM 18% | [4]; at 11.0 µM 23% | [4]; at 33.0 µM 40% | [5]; at 1.2 µM 0% | [5]; at 3.7 µM 10% | [5]; [16] 3% | [5]; at 11.0 µM 23% | [5]; at 33.0 µM 40% | [5]; [17] 58% | [6]; at 1.2 µM 11% | [6]; at 3.7 µM 21%
